# Laboratory results published in PubChem BioAssay AID1044 (The Scripps Research Institute Molecular Screening Center, 2008).
# The campaign covered roughly 16,000 compounds. About 240 (1.5%) were called active. Shown is part of a subset that was picked to be rich in actives. Values without a mark were called inactive. No stated cut-off is given here; in the data, active means activation above about 80%; inactive means the rest.
# Molecular target: Sphingosine 1-phosphate receptor 1 (Homo sapiens) (UniProt P21453)
# Assay: S1P1 (human) receptor agonism (AID 1044)
# Details: S1P1 agonist cell-based reporter assay; at 4.5 µM; active compounds read high
# Sequence of Sphingosine 1-phosphate receptor 1 (Homo sapiens) (P21453 whole entry, looked up): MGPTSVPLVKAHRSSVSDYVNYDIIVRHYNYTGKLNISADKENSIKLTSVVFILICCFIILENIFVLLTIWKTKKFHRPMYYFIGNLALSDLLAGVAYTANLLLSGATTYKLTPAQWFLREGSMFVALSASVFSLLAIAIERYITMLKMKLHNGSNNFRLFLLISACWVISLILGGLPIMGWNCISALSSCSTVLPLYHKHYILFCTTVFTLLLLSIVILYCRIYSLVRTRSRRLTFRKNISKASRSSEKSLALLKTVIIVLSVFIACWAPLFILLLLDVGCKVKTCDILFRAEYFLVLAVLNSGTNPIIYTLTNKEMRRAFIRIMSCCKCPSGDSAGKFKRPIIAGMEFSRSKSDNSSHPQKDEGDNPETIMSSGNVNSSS
row,SMILES,activation
1,N#CC(C#N)=CNc1c(F)cccc1Cl,48.9%
2,O=C(CSc1ccc(Cl)cc1)NCCSCc1ccco1,3.06%
3,O=C(c1cnn(-c2ccc(Cl)cc2)n1)c1cccs1,3.48%
4,CCOC(=O)NC(=S)NC12CC3CC(CC(C3)C1)C2,-14.8%
5,CCOC(=O)Cc1nc(N)ncc1C(=O)OCC,-10.1%
6,Cc1nc(C(=O)NNC(=S)Nc2ccccc2C(F)(F)F)cs1,-8.43%
7,O=C1/C(=C/c2ccc3c(c2)OCO3)CCC/C1=C\c1ccc2c(c1)OCO2,11.5%
8,COC(=O)c1c(C(=O)OC)c2n(c1C)CCS2,10.2%
9,CCOC(=O)c1c(NC(=S)Nc2ccccc2)sc2c1CCN(C)C2,-17.2%
10,O=C(O)CC(CC(=O)Oc1ccccc1N1CCCCC1)c1ccccc1 (configuration not stated),-2.68%
11,COC(=O)c1sccc1NC(=S)Nc1ccc(C)cc1,-27.1%
12,N#Cc1ccc(OS(=O)(=O)c2cc(C(F)(F)F)cc(C(F)(F)F)c2)cc1,0.18%
13,Cc1cc(C2=CSC3=NCCN23)ccc1Cl,8.4%
14,CCOC(=O)c1c(NS(=O)(=O)c2cccc3nsnc23)sc(C)c1C,117% (active)
15,NS(=O)(=O)c1ccc(Oc2c(Cl)cccc2[N+](=O)[O-])cc1,-8.03%
16,COC(=O)c1ccc(S(=O)(=O)NNC(=O)c2cn3cc(C(F)(F)F)cc(Cl)c3n2)n1C,-20.2%
17,COC(OC)c1ccc(C#N)c(SCC(=O)Nc2ccc(C(F)(F)F)cc2)n1,-16.6%
18,CCOC(=O)C(NC(=O)Nc1ccccc1)(Nc1ccccc1OC)C(F)(F)F (configuration not stated),5.29%
19,Cc1oc(-c2ccc(Cl)cc2)cc1C(=O)N1CCN(Cc2ccccc2)CC1,-6.1%
20,Nc1[nH]c(=O)nc2nc[nH]c12,-5.12%
21,O=C(NCc1ccc(F)cc1F)c1cc(C(F)(F)F)cc(C(F)(F)F)c1,-5.72%
22,CCOC(=O)c1c(N/N=C\c2ccccc2O)n[nH]c1C,-16.7%
23,CCCCCCNC(=O)NCCCCCC,-9.06%
24,CC(C)NC(=O)NNc1c(Cl)cncc1Cl,8.17%
25,Cc1cc(CNC(=O)c2cc(C)n(C)n2)no1,0.51%
26,N/C(=N\OC(=O)Nc1ccccc1)c1ccc(Oc2c(Cl)cncc2Cl)cc1,13.7%

row,SMILES,activation
1,COc1ccc(-c2ccc(/C=N/NC(=O)CCc3ccc(O)cc3)s2)cc1,76.7%
2,Cc1onc(-c2ccccc2)c1CNS(=O)(=O)c1ccc2c(c1)OCCN2C,-10.4%
3,O=C1c2ccccc2O[C@@H](c2ccccc2)[C@@H]1NC1CCCCC1,75.6%
4,CC1(C)CCc2cc(-c3ccnc(SCC(=O)c4ccccc4)n3)ccc2O1,-11.3%
5,Cc1ccc([N+](=O)[O-])c(C(=O)NCC(=O)O)c1,-20%
6,COC(=O)c1cc(S(=O)(=O)NCc2csc(-c3cccs3)n2)oc1C,4.78%
7,O=C(NNc1ccc(C(F)(F)F)cn1)c1ccccc1Cl,-0.55%
8,O=C(O)CC(CC(=O)O)c1ccc(C(F)(F)F)cc1,0.91%
9,Cc1cc2nc(C)c(C)nc2cc1C,-24.7%
10,O=c1oc2ccc(Cl)cc2cc1-c1ccc([N+](=O)[O-])cc1,-9.38%
11,CCCCCCCCc1ccc(C(=O)O)cc1,19.6%
12,Cc1c(-c2cnc(NC(=O)c3ccccc3)s2)sc2ccc(Cl)cc12,7.33%
13,CCOC(=O)c1c(NC(=S)NC)sc2c1CCCC2,-16.5%
14,Cn1nc(C(C)(C)C)c(NC(=O)c2sccc2Cl)c1C(C)(C)C,-7.37%
15,CCOC(=O)c1c(-c2ccco2)csc1NC(=O)Nc1ccc(Cl)cc1,-5.82%
16,O=C1CSC(=S)N1c1ccc(N2CCCCCC2)c(N2C(=O)CSC2=S)c1,0.84%
17,O=C(NCc1cc2ccccc2s1)C1CN(C(c2ccccc2)c2ccccc2)C1,-7.79%
18,CCOC(=O)C(NC(=O)c1ccco1)(Nc1cc(C)ccn1)C(F)(F)F (configuration not stated),-12.4%
19,O=C1c2ccccc2C(=O)N1CCCN1CCN(Cc2c(F)cccc2Cl)CC1,-0.27%
20,Fc1ccc(Oc2nc(Oc3ccc(F)cc3)nc(N3CCSCC3)n2)cc1,-33.1%
21,Clc1ccc(-c2csc(N/N=C\c3ccn[nH]3)n2)cc1,8.84%
22,O=C(Nc1ccccc1)O/N=C1/CCCc2occc21,-2.45%
23,Cc1ccc(Sc2cc(C)c(C)cc2N)c(C)c1,10.7%
24,O=C(Nc1ccc(Cl)cc1)c1csc(COc2ccc3nonc3c2)n1,-33.9%
25,COC(=O)CCN1CCc2cc(N=Nc3ccc(C(F)(F)F)cc3)ccc21,99.2% (active)
26,CCOC(=O)c1sc(SC)c(-c2ccccc2)c1N,103% (active)
